{"source": "PubChem BioAssay AID360", "about": "(National Center for Advancing Translational Sciences (NCATS), 2006)", "note": "In all, about 48,000 compounds went through this assay and about 550 (1.1%) were called active. Inconclusive results (about 4%) are left out. Only a selection was taken, and actives are over-represented in it overall. Values without a mark were called inactive. No stated cut-off is given here; in the data, active means potency below about 15 µM; inconclusive means mostly about 16 µM to 33 µM; inactive means weaker than that. Potency means the concentration at half of the fitted maximal effect.", "data": [{"target": "Lysosomal acid glucosylceramidase (Homo sapiens) (UniProt P04062)", "sequence (P04062 whole entry, looked up)": "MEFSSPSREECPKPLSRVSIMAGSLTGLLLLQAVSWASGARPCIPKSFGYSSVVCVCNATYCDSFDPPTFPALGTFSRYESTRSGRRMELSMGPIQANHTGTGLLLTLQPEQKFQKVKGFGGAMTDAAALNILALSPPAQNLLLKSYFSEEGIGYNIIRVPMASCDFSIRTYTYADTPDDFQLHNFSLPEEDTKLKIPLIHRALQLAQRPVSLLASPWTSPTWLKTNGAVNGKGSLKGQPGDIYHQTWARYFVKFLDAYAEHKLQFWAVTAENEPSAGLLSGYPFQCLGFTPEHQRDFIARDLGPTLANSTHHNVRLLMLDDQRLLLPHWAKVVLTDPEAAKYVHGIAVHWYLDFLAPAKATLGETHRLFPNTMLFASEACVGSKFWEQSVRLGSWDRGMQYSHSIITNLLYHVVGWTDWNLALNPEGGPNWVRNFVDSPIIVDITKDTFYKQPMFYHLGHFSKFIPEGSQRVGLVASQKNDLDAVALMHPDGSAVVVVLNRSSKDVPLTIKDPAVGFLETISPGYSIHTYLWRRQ", "assay": "Glucocerebrosidase;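 further: the screen sought inhibitors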", "conditions": "purified enzyme, resorufin glucoside fluorescence (screen aimed at inhibitors), 20 min", "excerpt": "NCGC Assay Overview: Beta-glucocerebrosidase catalyzes the hydrolysis of beta-glucocerebroside to glucose and ceramide. The inherited deficiency of beta-glucocerebrosidase results in Gaucher disease, which is characterized by a wide variety of symptoms including hepatosplenomegaly, anemia, thrombocytopenia, bony lesions and bone marrow infiltration with characteristic storage cells, known as Gaucher cells. There are also forms of the disorder affecting the central nervous system. Patients with the same genotypes can manifest with diverse clinical presentations and it is believed that improper folding and trafficking of beta-glucocerbrosidase may contribute to the phenotypes observed. Low molecular weight molecules, acting as chaperones, may potentially restore trafficking of misfolded beta-glucocerebrosidase from the endoplasmic reticulum to the lysosomes, thereby enhancing functional lysosomal beta-glucocerebrosidase activity. Using normal beta-glucocerebrosidase, an assay was developed to screen for small molecule inhibitors that could potentially act as molecular chaperones on the mutant forms [developed with NIH investigator Dr. Ellen Sidransky's laboratory]. Two pro-fluorescent substrates were chosen for two screens against a small molecule library. One beta-glucocerebrosidase assay used Resorufin beta-D-Glucopyranoside (Marker Gene Technology Inc.), generating a red fluorescent product. The second assay used Fluorescein di-beta-D-Glucopyranoside, generating a blue fluorescent product. […] The IC50 values of Conduritol B Epoxide, a known glucocerebrosidase inhibitor, were determined to be 87.5 uM and 117 uM, respectively. The use of two difference pro-fluorescent substrates in the screens helped to eliminate false positives. All compounds were screened in a titration series resulting in AC50s (e.g., IC50s or EC50s).\nNCGC Assay Protocol Summary: Both enzyme and substrate were diluted in buffer composed of 50mM citric acid/KH2PO4, 10mM sodium taurocholate and 0.01% tween-20 at pH 5.9. The final concentration of the enzyme was 0.2 nM in both assays. The compound library was titrated in 7 to 15 concentrations for the primary screens with a final concentration ranging from 0.6 nM to 50 uM. This particular assay protocol is for the \"red\" substrate, and it was performed in 1536-well plate format as follows: Red fluorescence substrate assay: 2 uL enzyme 23 nL compound 1 uL substrate (final concentration of 30 uM) Incubate at room temperature (RT) for 20 minutes Read the plate in Viewlux plate reader (Ex=548(7) and Em=600(10)).", "values": [{"molecule": "CC(C)c1ccc(O)c(CN2CCN(c3ccccc3)CC2)c1", "Potency": "10.2 µM (active)"}, {"molecule": "Fc1ccc(N2CCN(Cc3ccc4c(c3)OCO4)CC2)cc1", "Potency": "> 76.9 µM"}, {"molecule": "O=C(c1cc(-c2ccncc2)nc2ccccc12)N1CCC2(CC1)OCCO2", "Potency": "> 76.9 µM"}, {"molecule": "CC(=NCC1CCCO1)c1c(O)n(-c2ccccc2)c(=O)[nH]c1=O", "note": "(stereo not given)", "Potency": "> 76.9 µM"}, {"molecule": "CC(=O)c1c(O)n(C2CCCCCC2)c(=O)[nH]c1=O", "Potency": "> 76.9 µM"}]}]}
